Most compounds without a hit are left out; they make up all but 3.3% or so of the library.
PHOSPHO1 block: PubChem AID 1565; Phosphoethanolamine/phosphocholine phosphatase (Homo sapiens), Q8TCT1; recombinant PHOSPHO1, absorbance phosphatase assay; inhibition, % at 13.3 µM; 1.1% of 290,000 active; in the data active = inhibition above about 60%
CendR NRP1 mod: modulators of CendR peptide binding to NRP-1, primary screen, biochemical, fluorescence polarization, uHTS; FAM-RPARPAR peptide binding to NRP-1; inhibition, % at 25 µM; 0.85% of 360,000 active;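 active = inhibition or corrected inhibition above about 18%, plus a signal ratio from 0.5 to 1.5, limit read from the data, passing the limit was not always enough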
Target sequence (O14786 whole entry, looked up): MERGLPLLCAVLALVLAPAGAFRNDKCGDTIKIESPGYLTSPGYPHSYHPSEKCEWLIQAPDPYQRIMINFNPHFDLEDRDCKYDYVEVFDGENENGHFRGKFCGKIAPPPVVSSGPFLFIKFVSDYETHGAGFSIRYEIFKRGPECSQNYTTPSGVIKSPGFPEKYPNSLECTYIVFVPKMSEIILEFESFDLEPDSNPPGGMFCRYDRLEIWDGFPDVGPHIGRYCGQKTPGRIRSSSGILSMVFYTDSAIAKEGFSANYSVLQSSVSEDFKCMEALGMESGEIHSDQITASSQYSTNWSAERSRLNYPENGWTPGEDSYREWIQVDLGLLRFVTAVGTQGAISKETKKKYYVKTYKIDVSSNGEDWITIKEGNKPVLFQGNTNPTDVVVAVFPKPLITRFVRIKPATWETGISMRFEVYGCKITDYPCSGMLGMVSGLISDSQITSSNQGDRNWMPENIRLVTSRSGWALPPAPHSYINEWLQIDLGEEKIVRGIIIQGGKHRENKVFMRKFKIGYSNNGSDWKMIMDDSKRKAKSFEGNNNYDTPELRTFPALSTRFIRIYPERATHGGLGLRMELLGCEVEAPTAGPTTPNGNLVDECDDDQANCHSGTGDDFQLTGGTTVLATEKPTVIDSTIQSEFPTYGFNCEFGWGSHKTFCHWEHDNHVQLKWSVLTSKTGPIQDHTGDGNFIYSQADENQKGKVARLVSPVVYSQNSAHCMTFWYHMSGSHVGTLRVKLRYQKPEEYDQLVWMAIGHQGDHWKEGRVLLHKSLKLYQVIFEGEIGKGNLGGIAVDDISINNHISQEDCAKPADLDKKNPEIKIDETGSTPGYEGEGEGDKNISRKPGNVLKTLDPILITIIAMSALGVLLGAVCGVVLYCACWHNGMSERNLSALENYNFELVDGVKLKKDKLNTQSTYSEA
HNF4A DNA FP: change in binding of human HNF4A to DNA, primary screen, biochemical, fluorescence polarization, FITC-DNA. Hepatocyte nuclear factor 4-alpha (Homo sapiens), P41235. activity change, % at 10 µM. 0.3% of 360,000 active. 1 h; in the data active = activity change above about 30%, passing the limit was not always enough
TPT1 inhibitor: Candida albicans TPT1 enzyme inhibitors, primary screen, biochemical, fluorescence polarization; inhibition, % at 5 µM; tRNA 2'-phosphotransferase TPT1 (Candida albicans SC5314); 0.81% of 300,000 active; recombinant caTPT1, FP RNA substrate dephosphorylation;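 active = inhibition above the mean of all tested compounds plus 3 SD, set per screening campaign, cut at about 24% in these data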;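 also: plate controls were DMSO alone for no effect and ferristatin control at 100 nM for full effect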
Fh CTSL1 inh: Fasciola hepatica cathepsin L1 inhibitors, primary screen, counter-screen for PFM18AAP inhibitor project, biochemical, QFRET, fluorogenic peptide substrate; AID 1906, 2009; recombinant F. hepatica cathepsin L1, Z-Leu-Arg-MCA fluorescence; inhibition, % at 5.96 µM; 0.49% of 300,000 active;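 active = inhibition above the mean of all tested compounds plus 3 SD, set per screening campaign, cut at about 17% in these data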;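 also: 0% = plate median of test compound wells and 100% = 1 µM Z-Phe-Ala-diazomethylketone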
Rpn11 block: Rpn11 (PSMD14) deubiquitinase inhibitors, primary screen, biochemical, fluorescence polarization, uHTS. 26S proteasome non-ATPase regulatory subunit 14 (Homo sapiens), O00487. human 26S proteasome, Ub4-pepOG fluorescence polarization; 20S core pre-blocked with epoxomicin. inhibition, % at 20 µM. 0.59% of 360,000 active. AID 588493, 2011;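 active = inhibition at 20 µM, scaled to each plate's controls, above about 33%, limit read from the data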
Numbers without * were called inactive; x = not tested or not shown.

SMILES	PHOSPHO1 block	CendR NRP1 mod	HNF4A DNA FP	TPT1 inhibitor	Fh CTSL1 inh	Rpn11 block
Oc1ccccc1-c1n[nH]c(=S)n1Cc1ccccc1	x	8	4	-4	-1	-2
COc1cc(C(=O)Nc2c(C)cc(C)cc2C)c([N+](=O)[O-])cc1OC	2	-2	-2	-2	22*	-5
O=C(Nc1ccccc1Cl)NC1(C(=O)NCC2CCCO2)CCCCC1 (centres undefined)	18	9	1	2	0	1
COc1ccc(-c2nc(SCC(=O)Nc3nccs3)c(-c3ccc(Cl)cc3)[nH]2)cc1	-9	-6	-1	3	4	4
O=S(=O)(/N=C(/Sc1ccccc1)c1ccccc1)c1ccccc1	100*	0	2	-1	-1	-1
COCCN1CSC(=S)N(Cc2ccco2)C1	94*	-16	-1	1	2	1
CCN(CC(=O)Nc1c(F)cccc1F)C(=O)CC1CCCCC1	x	-5	-3	x	x	-4
CCOC(=O)C1CCN(C2=NC(=O)/C(=C/c3ccc(Cl)cc3)S2)CC1	20	-8	0	-4	7	2
CC1CCC/C(=C\Nc2ccc(O)cc2)C1=O (centres undefined)	70*	3	4	-1	0	1
O=C(Nc1nc(-c2ccccc2)cs1)c1ccco1	8	-13	-3	1	-2	2
COc1ccc(/C=N/n2cnc3c([nH]c4ccccc43)c2=O)cc1COc1ccccn1	35	x	x	3	26*	x
COc1ccc(N2CCN(C(=O)CCc3ccc(S(=O)(=O)NC(C)C)cc3)CC2)cc1	-18	-6	-1	-2	2	-4
Cc1ccc(Nc2c(-c3ccccc3O)nc3ncccn23)cc1	16	25*	4	1	4	-12
COc1ccc(CCNC(=O)c2c(O)c3cccc4c3n(c2=O)CC4)cc1OC	-23	44*	6	1	2	-7
O=C(CCS(=O)(=O)c1ccccc1)NCc1ccccc1	47	-5	5	-1	31*	-3
CC1CN(S(=O)(=O)c2cccc(C(=O)OCC(=O)Nc3ccc4c(c3)OCO4)c2)CC(C)O1 (centres undefined)	62*	-1	3	-4	-3	-4
CC(=O)OCc1c(C)cc(C)c(/C=C(/C#N)C(N)=O)c1C	37	-10	-2	2	-3	5
O=c1[nH]c(CSc2nnnn2-c2ccc(Cl)cc2)nc2ccccc12	20	-46	11	3	3	32
O=C(CSC1CN(C(c2ccccc2)c2ccccc2)C1)N/N=C/c1ccccc1	15	41*	-5	-1	-1	2
CC(C)(C)C1CCC(=NNC(=S)Nc2cccnc2)CC1 (centres undefined)	-71	-2	-2	-2	19*	-1
COc1cc(/C=N/Nc2ccc(C(=O)O)cc2)ccc1O	18	-4	0	-3	1	-6
CCn1c(C(=O)N2CCC(C(=O)NCc3ccc(OC)cc3)CC2)cc2sccc21	43	-6	2	-2	-5	-4
CCCn1c(SCC(=O)Nc2nnc(C)s2)nnc1-c1ccoc1C	13	-4	-2	-2	-2	-1
CN1/C(=C\C(=O)Nc2ccc(Cl)cc2)C(C)(C)c2ccccc21	1	0	2	3	8	9
COCCN(C(=O)Cc1cccs1)C(C(=O)NC1CCCC1)c1cc(OC)c(OC)c(OC)c1 (centres undefined)	62*	-7	4	-2	-6	-1
Cc1ccccc1-c1cn(-c2ccccc2)c(=S)[nH]1	47	-1	-1	2	0	-1
CCOC(=O)c1c(NC(=O)CN2C(=O)NC3(CCC(C)CC3)C2=O)sc(C)c1-c1ccc(C)cc1 (centres undefined)	12	-4	-3	-2	-1	6
COc1ccc(-c2cc3c(=O)n(CC(=O)NCCCN4CCC(Cc5ccccc5)CC4)ncn3n2)cc1	24	0	4	-2	20*	-10
CCOC(=O)C1=C(C)C(c2ccc(OC)cc2)NC(=O)N1 (centres undefined)	28	-8	6	-1	3	4

Screening data as filed in PubChem.
